Data reported in PubChem BioAssay (Tox21).
Inconclusive results are not listed. Some structures have more than one record in an assay (separate samples or runs), and their calls can disagree. Activity calls are given as the source filed them. Unless noted, calls come from the whole dose curve.

How the values were obtained:
[1] = target: Gonadotropin-releasing hormone receptor (Homo sapiens) (UniProt P30968); assay: Human gonadotropin-releasing hormone receptor (GnRHR) small molecule agonists, calcium flux assay in GnRHR-HEK293 cells (AID 1920063); note: nearly all actives have a fitted effect of over 35% in size
Summary of the method: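 HEK293 cells stably expressing human GnRHR were plated 18 h at 37 °C, loaded with calcium dye 1 h at 37 °C, then given compound in agonist mode; fluorescence (Ex/Em 480/540) read kinetically for 3 min at 1 s intervals.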

[2] = target: KiSS-1 receptor (Homo sapiens) (UniProt Q969F8); assay: Human kisspeptin (KISS1R) small molecule agonists, calcium flux assay in KISS1R-HEK293 cells (AID 1920064; active = well fitted activation curve with a large enough effect in the repeat runs)
Summary of the method: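 HEK293 cells stably expressing human KISS1R were plated 18 h at 37 °C, loaded with calcium dye for 1 h at 37 °C, then given compound by pin tool. Fluorescence (Ex/Em 480/540) was read kinetically for 3 min.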

[3] = G protein-coupled receptor (GPCR) small molecule agonists, calcium flux assay: HEK293 wild type cell line counter screen (AID 1920065)
Summary of the method: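 Cells were plated and cultured 18 h at 37 C/5% CO2, then loaded with calcium dye for 1 h at 37 C. Compounds in DMSO were pin-transferred in agonist mode, and fluorescence (Ex/Em 480/540) was read kinetically for 3 min at 1 s intervals.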

[4] = p53 small molecule agonists, cell-based qHTS assay with human liver microsomes (AID 1963577)
Summary of the method: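 p53RE-bla cells, 4,000/well, compound added after 5 h, with human liver microsomes 0.5 mg/mL and NADPH 0.5 mg/mL final; 16 h at 37 C, then LiveBLAzer 2 h RT, fluorescence.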

[5] = p53 small molecule agonists, cell-based qHTS assay with rat liver microsomes (AID 1963578)
Summary of the method: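 p53RE-bla cells, 4,000/well, pre-incubated 5 h, then given compounds plus rat liver microsomes (0.5 mg/mL final) and NADPH (0.5 mg/mL final). Incubation 16 h at 37 C; beta-lactamase reporter read by LiveBLAzer fluorescence after 2 h at room temperature.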

[6] = p53 small molecule agonists, cell-based qHTS assay with human liver microsomes: qHTS cell viability counter screen (AID 1963579); note: nearly all actives have a fitted effect of over 45% in size; note: potency is the fitted concentration of half-maximal effect
Summary of the method: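 p53RE-bla cells, 4,000/well, dosed 5 hours after plating, with human liver microsomes (0.5 mg/mL final) plus NADPH (0.5 mg/mL final), 16 hours at 37 C. Viability read as CellTiter-Glo luminescence after 30 min at room temperature.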

[7] = p53 small molecule agonists, cell-based qHTS assay: qHTS cell viability counter screen (AID 1963581); note: nearly all actives have a fitted effect of over 45% in size
Summary of the method: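 p53RE-bla HCT-116 cells were exposed to compounds for 16 h at 37 C; after the beta-lactamase FRET read in the same wells, CellTiter-Glo was added and luminescence (intracellular ATP) read after 30 min at room temperature.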

[8] = p53 small molecule agonists, cell-based qHTS assay (AID 1963582; active = well fitted activation curve with a large enough effect in the signal ratio in the repeat runs, not every such curve was filed as active; the % refers to the signal ratio)
Summary of the method: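 p53RE-bla beta-lactamase reporter cells rested 5 h at 37 C/5% CO2, then received compounds in DMSO by pin transfer and were incubated 16 h at 37 C. LiveBLAzer B/G FRET substrate was loaded for 2 h at room temperature before fluorescence reading.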

[9] = target: 5-hydroxytryptamine receptor 2A (Homo sapiens) (UniProt P28223); assay: 5-hydroxytryptamine receptor 2A (HTR2A) small molecule agonists, cell-based qHTS assay (AID 1963587); note: nearly all actives have a fitted effect of over 30% in size; note: potency is the fitted concentration of half-maximal effect
Summary of the method: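 HTR2A-CHO cells, plated 18 h at 37 C/5% CO2, dye-loaded 1 h at 37 C; compounds in DMSO added by pin tool (agonist mode). Intracellular calcium flux read as kinetic fluorescence on FDSS over 2 min at 1 s intervals.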

[10] = target: Muscarinic acetylcholine receptor M1 (Homo sapiens) (UniProt P11229); assay: Cholinergic receptor muscarinic 1 (CHRM1) small molecule agonists, cell-based qHTS assay (AID 1963589); note: nearly all actives have a fitted effect of over 35% in size
Summary of the method: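 CHO cells stably expressing human CHRM1, seeded 18 h at 37 C/5% CO2, dye-loaded 1 h at 37 C, then given compound in agonist mode; intracellular calcium fluorescence read kinetically at 1 s intervals. Fifteen concentrations, three independent runs.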

[11] = target: Beta-2 adrenergic receptor (Homo sapiens) (UniProt P07550); assay: Adrenergic beta2 receptor (ADRB2) small molecule antagonists, cell-based qHTS assay (AID 1963592); note: series mostly up to about 92 µM; nearly all actives have a fitted effect of over 50% in size
Summary of the method: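 Cells (CHO, stable ADRB2 overexpression) incubated 18-20hr at 37C; compounds added from DMSO; agonist mix (1nM isoproterenol, 100uM IBMX, 25uM Ro-20-1724) added; 0.5hr RT; d2-cAMP and anti-cAMP-cryptate added; 1hr RT; 665/615 nm read.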

[12] = target: D(2) dopamine receptor (Homo sapiens) (UniProt P14416); assay: Dopamine D2 receptor (DRD2) small molecule agonists, cell-based qHTS assay (AID 1963594); note: nearly all actives have a fitted effect of over 35% in size
Summary of the method: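 HEK293 cells stably expressing DRD2 were cultured 24 h at 37 C, then given Ro20-1724 (0.1 mM final) and compounds for 10 min at room temperature. NKH477 (200nM) was then added for 30 min. cAMP was read by HTRF.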

[13] = target: D(2) dopamine receptor (Homo sapiens) (UniProt P14416); assay: Dopamine D2 receptor (DRD2) small molecule antagonists, cell-based qHTS assay (AID 1963595; active = well fitted inhibition curve with a large enough effect in the signal ratio in the repeat runs, with a control signal flat; the % refers to the signal ratio; note: potency is the fitted concentration of half-maximal effect)
Summary of the method: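 In this cell-based antagonist screen, compounds act for 10 min at room temperature before a 30 min challenge with 12 nM quinpirole and 200 nM NKH477. cAMP is quantified by HTRF competition in DRD2-HEK293 cells containing 0.1 mM Ro20-1724.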

[14] = Nuclear factor erythroid 2-related factor 2/antioxidant responsive element (Nrf2/ARE) small molecule agonists: luciferase reporter gene qHTS assay in human keratinocytes (AID 1919969); note: nearly all actives have a fitted effect of over 35% in size; note: potency is the fitted concentration of half-maximal effect
[15] = target: 5-hydroxytryptamine receptor 2A (Homo sapiens) (UniProt P28223); assay: 5-hydroxytryptamine receptor 2A (HTR2A) small molecule antagonists, cell-based qHTS assay (AID 1963586); note: nearly all actives have a fitted effect of over 45% in size; note: potency is the fitted concentration of half-maximal effect
Summary of the method: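 Antagonist-mode intracellular calcium assay: DOI (4 nM) added after 5 min compound pre-incubation at room temperature to dye-loaded HTR2A-CHO cells. Fluorescence followed for 3 min, sampled every second.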

[16] = target: Muscarinic acetylcholine receptor M1 (Homo sapiens) (UniProt P11229); assay: Cholinergic receptor muscarinic 1 (CHRM1) small molecule antagonists, cell-based qHTS assay (AID 1963588); note: nearly all actives have a fitted effect of over 40% in size; note: potency is the fitted concentration of half-maximal effect
Summary of the method: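 CHRM1-CHO calcium-flux assay, antagonist mode. Cells were seeded 18 h, dye-loaded 1 h at 37 C and given compound for 5 min at RT, then acetylcholine was added at 50nM. FDSS fluorescence was read 3 min; 15 concentrations, three runs.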

[17] = p53 small molecule agonists, cell-based qHTS assay with rat liver microsomes: qHTS cell viability counter screen (AID 1963580); note: nearly all actives have a fitted effect of over 45% in size
Summary of the method: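 In HCT-116 cells carrying a p53 response element-bla reporter, compounds were metabolically activated in situ by rat liver microsomes with NADPH over 16 h. Cell ATP content then served as the cytotoxicity measure.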

[18] = cAMP Responsive Elements (CRE) small molecule antagonists, cell-based qHTS assay (AID 1963591; active = well fitted inhibition curve with a large enough effect in the signal ratio in the repeat runs, not every such curve was filed as active; the % refers to the signal ratio)
Summary of the method: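 CRE-bla HEK293T cells were plated 18 h at 37 °C/5% CO2, pinned with compound in DMSO, then stimulated with NKH477 at 0.25 uM final for 3 h. LiveBLAzer B/G FRET substrate was added and plates incubated 2 h at room temperature.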

[19] = cAMP Responsive Elements (CRE) small molecule agonists, cell-based qHTS assay (AID 1963590)
Summary of the method: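 CRE-bla HEK 293T cells in DMEM with 10% dialyzed FBS, NEAA, pyruvate and 25 mM HEPES were plated 18 h at 37 C/5% CO2, then exposed to compounds in DMSO for 3 h before LiveBLAzer B/G FRET substrate addition.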

[20] = target: Beta-2 adrenergic receptor (Homo sapiens) (UniProt P07550); assay: Adrenergic beta2 receptor (ADRB2) small molecule agonists, cell-based qHTS assay (AID 1963593);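 note: CHO cells stably overexpressing human ADRB2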
Summary of the method: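 CHO cells stably over-expressing ADRB2 were plated overnight at 37C, then dosed with compounds plus a stimulation mix containing 100uM IBMX and 25uM Ro-20-1724 for 0.5hr at room temperature. cAMP was measured by HTRF competition, 1hr.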

Measured: Potency

Chain of Muscarinic acetylcholine receptor M1 (Homo sapiens) (P11229 whole entry, looked up): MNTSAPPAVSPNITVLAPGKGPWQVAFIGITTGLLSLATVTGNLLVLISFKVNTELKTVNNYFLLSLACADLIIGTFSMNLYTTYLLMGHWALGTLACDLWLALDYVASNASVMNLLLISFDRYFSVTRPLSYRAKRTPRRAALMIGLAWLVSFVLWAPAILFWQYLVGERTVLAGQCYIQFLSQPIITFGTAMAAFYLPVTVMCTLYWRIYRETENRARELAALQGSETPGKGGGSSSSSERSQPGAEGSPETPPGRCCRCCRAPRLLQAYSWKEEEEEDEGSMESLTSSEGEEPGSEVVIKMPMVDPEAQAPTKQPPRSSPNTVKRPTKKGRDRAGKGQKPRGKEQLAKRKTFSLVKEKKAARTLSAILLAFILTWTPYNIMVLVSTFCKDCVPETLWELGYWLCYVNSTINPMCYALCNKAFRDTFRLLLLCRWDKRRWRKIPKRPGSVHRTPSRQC
Chain of 5-hydroxytryptamine receptor 2A (Homo sapiens) (P28223 whole entry, looked up): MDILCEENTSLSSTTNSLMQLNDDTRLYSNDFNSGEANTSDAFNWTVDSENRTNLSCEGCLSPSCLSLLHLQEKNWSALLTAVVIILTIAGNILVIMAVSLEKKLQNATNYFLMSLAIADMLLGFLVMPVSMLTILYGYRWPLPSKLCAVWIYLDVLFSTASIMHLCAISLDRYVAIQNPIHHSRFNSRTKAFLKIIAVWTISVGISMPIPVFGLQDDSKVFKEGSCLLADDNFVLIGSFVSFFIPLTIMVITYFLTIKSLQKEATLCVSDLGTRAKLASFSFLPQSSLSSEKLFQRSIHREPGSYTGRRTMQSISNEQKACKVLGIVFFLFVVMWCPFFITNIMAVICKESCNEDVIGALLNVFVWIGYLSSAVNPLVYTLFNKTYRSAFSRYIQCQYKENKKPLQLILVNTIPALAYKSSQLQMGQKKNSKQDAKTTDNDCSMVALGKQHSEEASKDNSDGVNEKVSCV
Chain of KiSS-1 receptor (Homo sapiens) (Q969F8 whole entry, looked up): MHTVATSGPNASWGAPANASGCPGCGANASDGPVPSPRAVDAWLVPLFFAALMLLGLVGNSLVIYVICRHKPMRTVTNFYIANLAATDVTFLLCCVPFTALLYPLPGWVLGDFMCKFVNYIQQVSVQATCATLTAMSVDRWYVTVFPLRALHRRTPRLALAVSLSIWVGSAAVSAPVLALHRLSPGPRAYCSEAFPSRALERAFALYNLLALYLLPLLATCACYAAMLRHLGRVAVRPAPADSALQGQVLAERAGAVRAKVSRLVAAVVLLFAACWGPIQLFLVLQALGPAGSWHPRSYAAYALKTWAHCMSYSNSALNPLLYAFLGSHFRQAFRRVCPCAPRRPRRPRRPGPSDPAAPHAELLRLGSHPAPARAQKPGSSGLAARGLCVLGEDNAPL
Chain of Beta-2 adrenergic receptor (Homo sapiens) (P07550 whole entry, looked up): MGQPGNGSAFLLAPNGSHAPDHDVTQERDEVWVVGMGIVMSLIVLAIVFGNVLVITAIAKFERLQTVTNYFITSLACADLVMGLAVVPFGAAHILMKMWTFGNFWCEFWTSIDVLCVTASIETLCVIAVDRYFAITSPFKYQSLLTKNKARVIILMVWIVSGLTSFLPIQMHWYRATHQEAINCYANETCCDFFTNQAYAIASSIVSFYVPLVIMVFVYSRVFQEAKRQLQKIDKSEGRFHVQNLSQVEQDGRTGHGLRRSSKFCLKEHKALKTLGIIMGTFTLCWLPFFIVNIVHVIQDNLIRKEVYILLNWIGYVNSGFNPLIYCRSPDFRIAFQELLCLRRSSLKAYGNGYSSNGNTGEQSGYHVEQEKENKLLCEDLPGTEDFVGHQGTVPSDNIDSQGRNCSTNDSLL
Chain of Gonadotropin-releasing hormone receptor (Homo sapiens) (P30968 whole entry, looked up): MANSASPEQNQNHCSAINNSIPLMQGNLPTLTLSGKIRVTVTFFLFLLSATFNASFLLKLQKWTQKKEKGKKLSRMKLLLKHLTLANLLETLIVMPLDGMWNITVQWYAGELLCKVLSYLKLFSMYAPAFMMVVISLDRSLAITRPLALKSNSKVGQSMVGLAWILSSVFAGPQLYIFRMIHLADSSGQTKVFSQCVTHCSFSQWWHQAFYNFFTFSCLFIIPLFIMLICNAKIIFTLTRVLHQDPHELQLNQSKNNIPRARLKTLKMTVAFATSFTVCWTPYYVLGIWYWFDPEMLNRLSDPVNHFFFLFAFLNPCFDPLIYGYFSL
Chain of D(2) dopamine receptor (Homo sapiens) (P14416 whole entry, looked up): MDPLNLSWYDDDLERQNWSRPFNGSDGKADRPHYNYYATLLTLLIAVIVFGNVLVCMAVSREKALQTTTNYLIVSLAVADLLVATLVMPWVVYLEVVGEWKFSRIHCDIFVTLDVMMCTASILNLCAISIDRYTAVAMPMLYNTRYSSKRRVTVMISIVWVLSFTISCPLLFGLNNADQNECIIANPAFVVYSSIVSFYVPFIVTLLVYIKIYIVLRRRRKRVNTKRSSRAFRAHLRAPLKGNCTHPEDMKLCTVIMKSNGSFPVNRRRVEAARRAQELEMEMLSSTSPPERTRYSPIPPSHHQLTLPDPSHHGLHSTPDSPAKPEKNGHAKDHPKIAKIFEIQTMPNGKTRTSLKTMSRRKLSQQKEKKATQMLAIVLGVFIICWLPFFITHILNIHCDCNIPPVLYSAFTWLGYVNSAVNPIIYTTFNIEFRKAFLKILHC

CCC(C)c1cccc(C(C)CC)c1O (centres undefined)
not listed: [14] | [15] | [16] | [17] | [18] | [19] | [20]
inactive: all other assays above

COc1cc(OC)c(OC)cc1C=O
inactive: [14] | [2] | [6] | [8] | [15] | [9] | [16] | [10]

IC(I)=C(I)I
inactive: [1] | [2] | [3] | [4] | [9] | [16] | [10] | [12]
active: [6] 16.2 µM | [13] 54.5 µM

Fc1ccc(Oc2ccnc3cc(Cl)cc(Cl)c23)cc1
not listed: [4] | [8] | [9] | [11] | [12] | [14] | [19] | [20]
inactive: all other assays above

CCOP(=S)(NC(C)C)Oc1ccccc1C(=O)OC(C)C (centres undefined)
inactive: [14] | [3] | [6] | [17] | [7] | [15] | [16] | [11] | [12] | [13]

CCNS(=O)(=O)C(F)(F)C(F)(F)C(F)(F)C(F)(F)C(F)(F)C(F)(F)C(F)(F)C(F)(F)F
not listed: [4] | [5] | [8] | [14]
inactive: all other assays above

S=C=Nc1ccccc1
not listed: [5] | [12] | [14] | [18] | [20]
inactive: all other assays above

c1ccc2c(c1)OCC(C1=NCCN1)O2 (centres undefined)
active: [14] 23.7 µM
not listed: [1] | [3] | [7] | [10] | [11] | [13] | [20]
inactive: all other assays above

COc1ccc2c(c1OC)C(=O)O[C@H]2[C@@H]1c2cc3c(cc2CCN1C)OCO3
not listed: [12] | [14] | [16] | [18]
inactive: all other assays above

CC1(C)C(C(=O)OC(C#N)c2cccc(Oc3ccccc3)c2)C1(C)C (centres undefined)
39.2 µM (active) and inactive: [9]
not listed: [1] | [2] | [16] | [20]
inactive: all other assays above

CC(=O)c1cc2c(cc1C)C(C)(C)C(C)CC2(C)C (centres undefined)
not listed: [8] | [14] | [19] | [20]
inactive: all other assays above

O=S(=O)(NS(=O)(=O)C(F)(F)F)C(F)(F)F
not listed: [4] | [5] | [8] | [10] | [14] | [18] | [19]
inactive: all other assays above

CCOC(=O)[C@]1(c2ccccc2)Oc2ccccc2[C@@H]1N
active: [16] 8.4 µM
not listed: [4] | [5] | [8] | [13] | [14] | [18] | [19] | [20]
inactive: all other assays above

CC(C)(C)C(O)C(Oc1ccc(-c2ccccc2)cc1)n1cncn1 (centres undefined)
not listed: [4] | [5] | [14] | [17] | [19] | [20]
inactive: all other assays above

CCOP(=O)(OCC)Oc1nc(Cl)c(Cl)cc1Cl
inactive: [1] | [2] | [3] | [6] | [17] | [7] | [15] | [9] | [16] | [12] | [13]

c1cc[c]([Hg][c]2ccccc2)cc1
inactive: [1] | [2] | [3] | [4] | [5] | [9] | [16] | [10] | [12]
active: [13] 4.33 µM

O=[N+]([O-])C(Br)(CO)CO
inactive: [1] | [2] | [3] | [17] | [7] | [15] | [16] | [10] | [19] | [11]

CCCN(CC)CC1COC2(CCC(C(C)(C)C)CC2)O1 (centres undefined)
active: [15] 10.6 µM | [9] 43.6 µM
not listed: [5] | [14] | [17]
inactive: all other assays above

O=C1c2ccccc2C(=O)C1C(=O)C(c1ccccc1)c1ccccc1
not listed: [4] | [6] | [8] | [11] | [13] | [14] | [19] | [20]
inactive: all other assays above
